Here are results for 9 molecules from PubChem BioAssay (Tox21).

A short description of test [1]: qHTS assay to identify small molecule antagonists of the estrogen related receptor (ERR) signaling pathway from Tox21 library - cell viability counter screen (AID 1224834). Also: nearly all actives have a fitted effect of over 30% in size. In outline:
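Counter screen run in ERR cells (2,000 cells/well): cells pre-incubated 6 h, then treated with compounds for 17.5 h at 37 C. Fluorescence was read 30 min after CellTiter-Fluor addition.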
Background: qHTS replaces the single test concentration by a dilution series.

Test [2] deals with Luciferin 4-monooxygenase (Photinus pyralis) (UniProt P08659). Briefly: qHTS assay to identify small molecule inhibitors of firefly luciferase (AID 1224835). Also: nearly all actives have a fitted effect of over 25% in size. In outline:
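Inhibition of purified Photinus luciferase is measured by luminescence. Substrate levels (D-luciferin, ATP) sit at their KM values. Each compound is tested in a concentration series.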

A short description of test [3]: qHTS assay to identify small molecule agonists of the constitutive androstane receptor (CAR) signaling pathway - cell viability counter screen (AID 1224836). Also: nearly all actives have a fitted effect of over 45% in size. In outline: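 Compound titrations (15 concentrations) went onto HepG2-CYP2B6-hCAR cells 4 h after seeding, alongside PK11195 at a final 0.75 uM; a 23 h, 37 C/5% CO2 incubation preceded CellTiter-Fluor viability measurement.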

The target in test [4] is Nuclear receptor subfamily 1 group I member 3 (Homo sapiens) (UniProt Q14994). As to the kind of experiment: qHTS assay to identify small molecule antagonists of the constitutive androstane receptor (CAR) signaling pathway (AID 1224838). Also: nearly all actives have a fitted effect of over 40% in size. Put shortly:
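Inhibition of CITCO-driven (50 nM final) CYP2B6 reporter expression is measured in HepG2 cells stably carrying hCAR. Fifteen compound concentrations are applied for 24 h at 37 C, followed by luciferase luminescence.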

Test [5] has the same target. As to the kind of experiment: qHTS assay to identify small molecule agonists of the constitutive androstane receptor (CAR) signaling pathway (AID 1224839). Also: nearly all actives have a fitted effect of over 15% in size. In outline:
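In this screen, CAR-driven CYP2B6 promoter activity is measured by luminescence in HepG2-CYP2B6-hCAR cells after 24 h with test compounds and 0.75 uM PK11195 (final concentration).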

A short description of test [6]: qHTS assay to identify small molecule antagonists of the estrogen related receptor signaling pathway with the pleiotropic PPARgamma coactivator (PGC) from Tox21 10K library - cell viability counter screen (AID 1224840; active = well fitted cell-killing curve with a large enough effect in the repeat runs, not every such curve was filed as active; also: nearly all actives have a fitted effect of over 40% in size). Put shortly: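 Readout: fluorescence intensity from CellTiter-Fluor after 30 min at 37 C/5% CO2. Preceded by 17.5 h treatment of PGC/ERR cells with DMSO-dissolved compounds, added 6 h post-seeding.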

Test [7] addresses Thyrotropin receptor (Homo sapiens) (UniProt P16473). As to the kind of experiment: qHTS assay to identify small molecule agonists of the thyroid stimulating hormone receptor (TSHR) signaling pathway (AID 1224843; calls by dose curve; also: nearly all actives have a fitted effect of over 45% in size). Put shortly:
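A cell-based cAMP HTRF format was run in TSHR-transfected HEK293 cells, 800 per well. Treatment: 30 min, room temperature. Detection: 1 h with labelled cAMP and anti-cAMP cryptate. Concentration-response over 15 points, three replicates.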

Test [8] in a line: qHTS assay to identify small molecule agonists of the hypoxia (HIF-1) signaling pathway - cell viability counter screen (AID 1224844; calls by dose curve; also: nearly all actives have a fitted effect of over 50% in size). In outline:
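In this counter screen, HRE-bla ME-180 cell viability after 17 hrs of compound exposure at 37C was read by CellTiter-Glo luminescence, multiplexed with the beta-lactamase reporter measurement.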

Test [9] in a line: qHTS assay to identify small molecule agonists of H2AX (AID 1224845; active = well fitted activation curve with a large enough effect in the signal ratio in the repeat runs, not every such curve was filed as active; the % refers to the signal ratio). Put shortly: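 Phospho-H2AX Ser139 measured by HTRF (ex 320 nm; em 665 and 620 nm) after 24 hr antibody incubation. Compounds, 15 concentrations, 0.76% DMSO, were applied to CHO-K1 cells for 3hr at 37C before lysis.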
A short description of test [10]: qHTS assay to identify small molecule agonists of the hypoxia (HIF-1) signaling pathway (AID 1224846; active = well fitted activation curve with a large enough effect in the signal ratio in the repeat runs, not every such curve was filed as active; the % refers to the signal ratio). In outline:
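ME-180 HRE-bla reporter cells; compounds in DMSO, 17 h at 37C; read-out beta-lactamase via CCF4-AM FRET.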

The nature of test [11]: qHTS assay to identify small molecule agonists of H2AX - cell viability counter screen (AID 1224847; calls by dose curve; also: top concentration of the series differs between compounds; nearly all actives have a fitted effect of over 30% in size). In outline: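 Read-out: CellTiter-Glo luminescence, 30 min RT. Cells: wild-type CHO-K1, 1000/well, 10% FBS, plated overnight at 37C. Treatment: 15 concentrations, 3 hr, 37C, 0.76% DMSO.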
Test [12] can be described thus: qHTS RealTime-Glo MT Cell Viability Assay in HepG2 cells - 24 hour (AID 1224867). Also: nearly all actives have a fitted effect of over 50% in size. In outline:
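Cell number in HepG2 cultures estimated from NanoLuc luminescence generated by metabolic reduction of a prosubstrate by living cells. The homogeneous, nonlytic format allowed repeated reads at 0, 8, 16, 24, 32 and 40 h of compound exposure.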

A short description of test [13]: qHTS RealTime-Glo MT Cell Viability Assay in HEK293 cells - 32 hour (AID 1224868). Also: top concentration of the series differs between compounds; nearly all actives have a fitted effect of over 50% in size. Put shortly: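 Homogeneous bioluminescent viability format in HEK293 cells (600 cells/well). Following 5 h at 37 C/5% CO2, 23 nL compound was pintooled; the signal was measured repeatedly during 40 h incubation.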
A short description of test [14]: qHTS assay to identify small molecule antagonists of the estrogen related receptor signaling pathway with the pleiotropic PPARgamma coactivator (PGC) from Tox21 10K library (AID 1224841; call rule not given here; also: actives are mostly falling curves and most rising ones were filed inactive; nearly all actives have a fitted effect of over 50% in size). In outline: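 One-Glo luminescence, measured after half an hour at room temperature, quantified reporter output of PGC/ERR cells. These had been plated at 2,000 per well, incubated 6 h, dosed with compounds in DMSO, then kept 18 h at 37 C.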

The nature of test [15]: qHTS assay to identify small molecule agonists of the estrogen related receptor signaling pathway with the pleiotropic PPARgamma coactivator (PGC) from Tox21 10K library (AID 1224842). Also: nearly all actives have a fitted effect of over 15% in size. In outline:
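Luminescence from One-Glo (30 min, room temperature) measured after PGC/ERR cells had 18 h at 37 C with pinned compound (23 nL in DMSO). Cells had been seeded at 2,000 per well and pre-incubated 6 h.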

Test [16] can be described thus: qHTS assay to identify small molecule antagonists of the estrogen related receptor (ERR) signaling pathway from Tox21 library (AID 1224848). Also: nearly all actives have a fitted effect of over 50% in size. In outline:
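ERR cell line, 2,000 cells/well. 6 h settle, then compound (DMSO) added; 18 h at 37 C; ONE-Glo luminescence after 30 min RT.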

Test [17] can be described thus: qHTS assay to identify small molecule agonists of the estrogen related receptor (ERR) signaling pathway from Tox21 library (AID 1224849; calls by dose curve; also: nearly all actives have a fitted effect of over 15% in size). The conditions noted are these: ERR reporter cell line, ONE-Glo luciferase, 18 h. Put shortly: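 Luciferase activity in ERR pathway reporter cells served as the agonist readout; exposure lasted 18 h at 37 C, with ONE-Glo detection after 30 min at room temperature.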

Test [18] is described as follows: qHTS assay to identify small molecule antagonists of the constitutive androstane receptor (CAR) signaling pathway - cell viability counter screen (AID 1224837). Also: nearly all actives have a fitted effect of over 45% in size. Put shortly:
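CITCO at 50 nM final was added alongside compounds (15 concentrations) to double-stable hCAR/CYP2B6-2.2kb HepG2 cells. Following 23 hr at 37 C, cell viability was quantified by CellTiter-Fluor fluorescence intensity.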

Test [19] in a line: A CellTox Green Cytotoxicity Assay to monitor cytotoxicity in HEK293 cells - 0 hour (AID 1224869). Also: nearly all actives have a fitted effect of over 50% in size. Put shortly:
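Real-time, in one plate: 600 HEK293 cells/well with dead-cell DNA dye, pinned compound after 5 h, 37 C incubation over 40 h; viable cells give no appreciable fluorescence.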

Several values for one entry are separate records, joined by “and”; a condition that tells them apart may be missing. Equal entries are not always repeated. Records with an inconclusive call do not appear. The source holds several records for some structures; these can differ, active in one and inactive in another. Activity calls are given as the source filed them. Unless noted, calls follow the shape of the dose curve; as a rule, active = well fitted curve in the direction sought with a large enough effect in the repeat runs; inconclusive = weak or mixed curves; inactive = no such curve, though single readings can be large; an effect the other way counts as inactive or inconclusive.
% is scaled to controls: 0 for no effect and ±100 for the full control effect.

Chain of Nuclear receptor subfamily 1 group I member 3 (Homo sapiens) (Q14994 whole entry, looked up): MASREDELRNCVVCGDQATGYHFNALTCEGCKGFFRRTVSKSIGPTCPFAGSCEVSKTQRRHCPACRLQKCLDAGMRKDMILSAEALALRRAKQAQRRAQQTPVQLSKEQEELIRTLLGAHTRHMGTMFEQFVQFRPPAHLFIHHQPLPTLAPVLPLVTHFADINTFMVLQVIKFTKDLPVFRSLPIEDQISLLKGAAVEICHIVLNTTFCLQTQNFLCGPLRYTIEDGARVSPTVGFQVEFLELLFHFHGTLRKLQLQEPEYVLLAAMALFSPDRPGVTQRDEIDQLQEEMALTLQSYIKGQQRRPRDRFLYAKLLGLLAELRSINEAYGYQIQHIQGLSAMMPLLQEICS
Chain of Thyrotropin receptor (Homo sapiens) (P16473 whole entry, looked up): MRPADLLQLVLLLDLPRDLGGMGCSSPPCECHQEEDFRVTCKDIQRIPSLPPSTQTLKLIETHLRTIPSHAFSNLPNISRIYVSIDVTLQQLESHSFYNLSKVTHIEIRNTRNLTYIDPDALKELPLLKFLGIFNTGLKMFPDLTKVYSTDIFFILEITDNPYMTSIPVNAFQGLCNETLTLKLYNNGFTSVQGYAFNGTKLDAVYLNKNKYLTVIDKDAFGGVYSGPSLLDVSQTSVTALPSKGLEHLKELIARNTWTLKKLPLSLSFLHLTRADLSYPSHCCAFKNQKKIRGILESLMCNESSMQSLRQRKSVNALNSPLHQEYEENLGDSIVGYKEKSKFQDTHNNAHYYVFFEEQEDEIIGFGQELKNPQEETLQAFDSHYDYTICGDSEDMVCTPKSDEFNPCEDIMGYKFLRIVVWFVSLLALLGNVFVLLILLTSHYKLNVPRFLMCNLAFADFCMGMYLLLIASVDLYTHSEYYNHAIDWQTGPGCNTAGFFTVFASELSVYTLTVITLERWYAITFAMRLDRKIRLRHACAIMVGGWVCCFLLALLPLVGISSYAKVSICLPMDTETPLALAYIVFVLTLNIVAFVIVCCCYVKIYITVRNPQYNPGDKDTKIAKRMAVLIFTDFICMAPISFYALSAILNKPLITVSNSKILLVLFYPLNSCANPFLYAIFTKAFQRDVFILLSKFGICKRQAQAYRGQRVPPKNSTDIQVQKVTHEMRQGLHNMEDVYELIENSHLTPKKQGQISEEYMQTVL
Chain of Luciferin 4-monooxygenase (Photinus pyralis) (P08659 whole entry, looked up): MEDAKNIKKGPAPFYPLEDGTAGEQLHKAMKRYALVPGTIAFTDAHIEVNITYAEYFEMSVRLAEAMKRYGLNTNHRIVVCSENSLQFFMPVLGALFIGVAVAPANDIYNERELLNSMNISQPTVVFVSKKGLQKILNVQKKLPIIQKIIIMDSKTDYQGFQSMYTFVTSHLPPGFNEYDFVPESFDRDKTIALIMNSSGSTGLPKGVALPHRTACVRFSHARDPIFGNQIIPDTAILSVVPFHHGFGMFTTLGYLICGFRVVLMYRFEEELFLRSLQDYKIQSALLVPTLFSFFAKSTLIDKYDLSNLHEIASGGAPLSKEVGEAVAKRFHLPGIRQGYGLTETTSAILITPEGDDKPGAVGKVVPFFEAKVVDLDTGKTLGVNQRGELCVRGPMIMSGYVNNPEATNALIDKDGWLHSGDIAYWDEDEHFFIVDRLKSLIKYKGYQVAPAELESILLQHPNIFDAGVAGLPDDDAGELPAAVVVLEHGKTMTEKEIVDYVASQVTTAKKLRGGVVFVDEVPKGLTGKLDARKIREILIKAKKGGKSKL

On to `CCCCC(CC)C(=O)Cl` (configuration not stated), for which the Potency result in test [1], in test [2], in test [3], in test [4], in test [5] and in test [6] was “inactive” in each case. Further, the Potency entry in test [7], in test [8], in test [9], in test [11] and in [13] was “inactive” throughout. Moreover, the outcome in test [10] and in [12] was inactive.

For the molecule `COC(C)(C)CCCC(C)C/C=C/C(C)=C/C(=O)OC(C)C` (configuration not stated), the Potency result in test [1], in test [2], in [3], in [4], in test [5] and in test [14] was “inactive” each time. Besides, the Potency result in [15], in [7], in test [8], in [9], in test [16] and in [13] was “inactive” in each case. Besides, the molecule was called inactive in test [10] and in test [12]. Also, the activity change, positive = activation was 0.0177% (inactive) in [17] (at 42.5 µM (top of the series)) and -14.1% (inactive) in test [17] (at 92.4 µM (top of the series)).

`Cl/C=C/Cl`: the Potency result in [1], in test [2], in [3], in [18], in test [6] and in test [7] was “inactive” in each case. Besides, the Potency entry in [8], in [9], in test [13] and in test [19] was “inactive” throughout. Also, the molecule was called inactive in test [10] and in test [12].

Consider `CN(C)C(=O)Nc1cccc(C(F)(F)F)c1`, for which the Potency entry in test [1], in test [2], in [3], in test [4], in test [5] and in [6] was “inactive” throughout. Besides, the Potency result in test [7], in test [9], in test [13] and in test [19] was “inactive” in each case. Also, the outcome in test [10] and in test [12] was inactive.

As to `Cc1cc(O)ccc1Cl`, the Potency result in test [1], in test [2], in [3], in [18], in test [6] and in test [14] was “inactive” throughout. The Potency entry in test [15], in [7], in [9], in test [11], in test [16] and in test [13] was “inactive” each time. In addition, the call in [10] and in [12] was inactive. In addition, the activity change, positive = activation was 6.83% (inactive) in test [17] (at 42.5 µM (top of the series)); 0.807% (inactive) and 6.83% (inactive) in [17] (at 92.4 µM (top of the series)).

With `Oc1c(Br)cc(Br)cc1Br`, the Potency entry in test [1], in test [2], in test [3], in test [4], in [5] and in test [6] was “inactive” throughout. Further, the Potency entry in test [7], in test [8], in test [9], in test [11], in [13] and in [19] was “inactive” in each case. For the same molecule, the call in test [10] and in [12] was inactive.

For `CN(C)NC(=O)CCC(=O)O`, the Potency result in [1], in [2], in test [3], in test [4], in test [5] and in [6] was “inactive” each time. Further, the Potency entry in test [14], in [15], in test [7], in [8], in test [9] and in test [16] was “inactive” each time. For the same molecule, in test [13], the Potency result was “inactive”. Besides, the molecule was classed as inactive in test [10] and in test [12]. Also, in test [17] (at 92.4 µM (top of the series)), the activity change, positive = activation is 4.6% (inactive) and 12.8% (active).

Take `O=C(O)C(Br)Br`: the Potency result in test [1], in test [2], in test [3], in [18], in [4] and in test [5] was “inactive” each time. Also, the Potency result in [8], in test [9], in [11], in [13] and in test [19] was “inactive” each time. For the same molecule, the outcome in test [10] and in test [12] was inactive.

For `CN(C)CCC#N`, the Potency result in [1], in [2], in test [3], in test [18], in [6] and in test [8] was “inactive” in each case. In addition, the Potency result in test [9] and in test [13] was “inactive” each time. Further, the molecule was called inactive in test [10] and in test [12].
